# Active and inactive are the calls of the source.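 The calls were made as follows, unless noted: active = inhibition at or above 50% at 10 µM; inactive = inhibition below 50%.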
# Assays:
# [1] = inhibitors of TNFa-induced NFkB p65 translocation, primary screen, imaging, HUVEC, MLSMR starter and 10KST1 sets (AID 438;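 active = inhibition above 20% together with a positive visual image hit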;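 also: compound added about 3h40 before a 20 min TNFalpha stimulation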;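 as to inhibition: signal is the nuclear over cytoplasmic p65 intensity ratio per well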); settings: HUVEC TNFa-induced p65 nuclear translocation; cell count: measured here: nuclei count (cytotoxicity indicator), at 2.08 µM; inhibition: at 2 µM, stronger effect = higher value, 0% TNFa-plus-vehicle, 100% no-TNFa wells
# [2] = reduction of polyQ htt aggregates in cells – imaging, exon1htt(103Q)mCFP cells, high-content imaging, primary screen (AID 483;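 active = visual image review flags a hit and inhibition of aggregation exceeds 20%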;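 also: compound exposure lasted 3 days before fixation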;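 as to nuclei count: percent of the per-plate median nuclei count of sample wells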); settings: exon1htt(103Q)mCFP cell line, aggregate imaging, at 2 µM; inhibition of aggregation: stronger effect = higher value; nuclei count: measured here: cell count, toxicity
# [3] = endothelial E-selectin expression blockers – imaging, HUVEC, immunofluorescence, MLSMR starter and 10KST1 sets, primary screen (AID 487;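 active = visually confirmed hit in the image check and inhibition above 20%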;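 as to inhibition: signal is fraction of cell area covered by stained E-selectin grains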;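 as to nuclei count: 100% = median nuclei count of all wells on the same plate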); settings: HUVEC TNFalpha-induced E-selectin immunofluorescence imaging, at 2 µM; inhibition: stronger effect = higher value; nuclei count: measured here: cell number, toxicity
# [4] = molecular target: Voltage-gated potassium channel subunit beta-2 (Rattus norvegicus) (UniProt P62483); test: inhibitors of rat Kvbeta2 reductase activity – biochemical, NADPH fluorescence, primary screen (AID 622;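 active = fluorescence slope higher than the sample average by over 3 SD, cut at about -0.22 in these data, passing the limit was not always enough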;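 also: slope of raw intensity against log time taken from 70 to 1610 s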); settings: recombinant KvBeta, 4-cyanobenzaldehyde reduction, at 10 µM, stronger effect = higher value
# [5] = molecular target: Voltage-gated potassium channel subunit beta-2 (Rattus norvegicus) (UniProt P62483); test: enhancers of rat Kvbeta2 NADPH turnover – biochemical, NADPH fluorescence, primary screen (AID 623;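 active = NADPH fluorescence slope more negative than the mean of all samples by about 3 SD, 99.7% confidence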;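 also: fluorescence intensity change per second fitted from 20 to 320 s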); settings: Recombinant KvBeta, NADPH fluorescence decrease slope, 10 min; at 10 µM; stronger effect = lower value
# [6] = molecular target: Alpha-2C adrenergic receptor (Homo sapiens) (UniProt P18825); test: compounds altering alpha2C-coupled GIRK flux – cell-based, HEK293 alpha2C/GIRK1/2, thallium flux, primary screen (AID 624;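 active = fluorescence slope after compound addition differing from the mean of all screened samples at 99.7% confidence, in either direction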;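 also: slope of fluorescence ratio to pre-addition baseline per second over 15 to 24 s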); settings: thallium flux BTC fluorescence, at 10 µM, actives lie on both sides
# [7] = blockers of RIG-like receptor reporter activation – cell-based, Sendai virus stimulus, luciferase, 10K MLSCN set, TLR/RLR signaling modifier project, primary screen (AID 602276); settings: HEK293 RL24 IRF3 luciferase reporter, at 10 µM, stronger effect = higher value;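 also: firefly luciferase from ISG56 promoter only with Renilla not read in this screen; 0% = Sendai virus plus DMSO and 100% = medium plus DMSO without virus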
# [8] = TLR3 IRF3 reporter activation blockers – cell-based, poly I:C stimulus, luciferase, 10K MLSCN set, primary screen (AID 602277;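 active = inhibition of the reporter signal at or above 50%; inactive = inhibition below 50%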); settings: HEK293-TLR3 RL24 IRF3 luciferase reporter, at 10 µM, stronger effect = higher value
# Alpha-2C adrenergic receptor (Homo sapiens), sequence (P18825 whole entry, looked up): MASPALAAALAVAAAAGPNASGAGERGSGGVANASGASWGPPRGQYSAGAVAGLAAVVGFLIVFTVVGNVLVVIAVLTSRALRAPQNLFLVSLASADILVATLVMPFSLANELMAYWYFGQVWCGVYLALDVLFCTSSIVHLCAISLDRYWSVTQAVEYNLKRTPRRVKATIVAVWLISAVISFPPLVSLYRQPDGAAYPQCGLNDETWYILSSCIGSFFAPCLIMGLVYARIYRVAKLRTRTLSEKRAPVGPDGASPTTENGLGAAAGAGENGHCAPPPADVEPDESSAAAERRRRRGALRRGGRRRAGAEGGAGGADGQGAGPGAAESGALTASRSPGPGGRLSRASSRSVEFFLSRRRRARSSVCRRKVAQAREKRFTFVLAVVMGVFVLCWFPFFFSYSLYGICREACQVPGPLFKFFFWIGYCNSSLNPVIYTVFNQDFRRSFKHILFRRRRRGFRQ
# Voltage-gated potassium channel subunit beta-2 (Rattus norvegicus), sequence (P62483 whole entry, looked up): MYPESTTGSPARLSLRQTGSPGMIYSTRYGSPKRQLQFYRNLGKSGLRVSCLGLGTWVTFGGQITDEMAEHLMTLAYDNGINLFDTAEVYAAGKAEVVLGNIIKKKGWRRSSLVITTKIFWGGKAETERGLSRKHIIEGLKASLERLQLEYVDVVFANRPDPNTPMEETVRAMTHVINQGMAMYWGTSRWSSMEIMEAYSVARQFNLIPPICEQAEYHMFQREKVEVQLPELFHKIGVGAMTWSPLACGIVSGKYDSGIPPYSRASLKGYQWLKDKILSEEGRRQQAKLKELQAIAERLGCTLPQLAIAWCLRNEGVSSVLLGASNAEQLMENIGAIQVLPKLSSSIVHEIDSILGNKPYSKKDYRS
Structure (SMILES),cell count [1],inhibition [1],inhibition of aggregation [2],nuclei count [2] [%],inhibition [3],nuclei count [3] [%],fluorescence slope [4],NADPH fluorescence slope [5],slope [6],inhibition [7],inhibition [8]
CCN(CC)CCNC(=O)c1ccc(N2CCCCC2)c(NS(=O)(=O)c2ccc(C)cc2)c1,370,6.9% (inactive),1.6% (inactive),97.8,-16% (inactive),122,-0.557 (inactive),-3.5e-05 (inactive),0.00347 (inactive),13.5% (inactive),13.1% (inactive)
CCOC(=O)c1sc2nc(SCC(=O)NCc3ccco3)n(Cc3ccccc3)c(=O)c2c1C,395,-1.1% (inactive),0.8% (inactive),89.7,-22% (inactive),99.6,-0.449 (inactive),-2.2e-05 (inactive),0.00701 (inactive),5.1% (inactive),21.4% (inactive)
COC(=O)C(C)Sc1nnc2n(-c3cccc(C)c3)c(=O)c3c4c(sc3n12)CCCC4 (centres undefined),660,9.4% (inactive),7.6% (inactive),101,-1.2% (inactive),120,-0.58 (inactive),-3.5e-06 (inactive),0.00585 (inactive),-16% (inactive),-7.85% (inactive)
CCOC(=O)c1ccccc1NC(=O)c1ccc2c(=O)n3c(nc2c1)CCCCC3,472,15.6% (inactive),9.6% (inactive),114,-28.3% (inactive),81.5,-0.399 (inactive),-1.5e-05 (inactive),0.00636 (inactive),2.48% (inactive),32.9% (inactive)
CCOc1ccc(C(C)=O)cc1COc1ccc(-n2cnnn2)cc1,407,-8.7% (inactive),18.3% (inactive),80.8,25.1% (inactive),132,-0.617 (inactive),-6.6e-05 (inactive),0.00398 (inactive),1.13% (inactive),-2.41% (inactive)
Cc1cccc(N2C(=O)CC(Sc3nc(C)c4c(n3)CCCC4)C2=O)c1 (centres undefined),603,3.4% (inactive),-4.5% (inactive),105,2% (inactive),104,-0.592 (inactive),-2.5e-05 (inactive),0.00308 (inactive),-11.6% (inactive),-8.43% (inactive)
O=S(=O)(c1ccccc1)c1nc(-c2ccco2)oc1NCCCN1CCOCC1,548,0% (inactive),-3% (inactive),88.3,-73.7% (inactive),124,-0.502 (inactive),1.1e-05 (inactive),0.0038 (inactive),0.535% (inactive),4.26% (inactive)
O=C(O)CN1C(=O)C2(OCCCO2)c2ccccc21,542,-5.7% (inactive),-4.1% (inactive),96.1,-0.7% (inactive),124,-0.538 (inactive),6.1e-05 (inactive),0.0059 (inactive),17% (inactive),18.6% (inactive)
COc1ccc(CCNC(=O)C2=COCCO2)cc1,596,4.2% (inactive),51.2% (active),90.3,53.6% (active),99.1,-0.545 (inactive),-2.9e-05 (inactive),0.00546 (inactive),-14.5% (inactive),-26.2% (inactive)
CC(O)CN1C(=O)C(CC(=O)Nc2ccc(Cl)cc2)SC1=Nc1ccccc1 (centres undefined),671,-3.9% (inactive),-11.8% (inactive),119,-16.8% (inactive),116,-0.453 (inactive),-0.000376 (inactive),0.00536 (inactive),2.35% (inactive),11.1% (inactive)
CC(=O)c1coc2ccc(OCC(=O)O)cc12,678,-11.2% (inactive),-4.6% (inactive),110,-42.3% (inactive),110,-0.598 (inactive),-4.1e-05 (inactive),0.00474 (inactive),6.78% (inactive),15.6% (inactive)
CCC(=O)OCCn1c(=O)c2cc3c(=O)n(CCOC(=O)CC)c(=O)c3cc2c1=O,446,0% (inactive),-19% (inactive),94.4,-44.7% (inactive),125,-0.483 (inactive),2.7e-05 (inactive),0.00378 (inactive),-12.3% (inactive),6.39% (inactive)
COc1ccccc1-c1nc2n(n1)C(c1ccc(Cl)cc1)C(C(N)=O)=C(C)N2 (centres undefined),313,1.8% (inactive),4.3% (inactive),101,-37.7% (inactive),84.9,-0.464 (inactive),1.5e-05 (inactive),0.00608 (inactive),11.9% (inactive),36.9% (inactive)
CCOC(=O)CNC(=O)CSc1nnnn1-c1cc(C)ccc1C,355,-3.6% (inactive),14.6% (inactive),89.4,51.5% (inactive),82,-0.533 (inactive),3e-05 (inactive),0.00704 (inactive),4.69% (inactive),10.9% (inactive)

# — PubChem BioAssay
